Experimental data published in publication PMC12136788.
Substitutions are numbered along the chain they refer to. In all, about 5,800 sequences were measured (“enrichment r”: median about 0.54, highest 2% from about 16 on). The sample as a whole holds a higher share of the highest values than the screen did.

B1: chr9:137457406:137457901:-|CDS|ENSG00000165802|control|control|control (ssRNA)
RNA: GGGAGUUCUACAGUCCGACGAUCCGCCUGUCCCUCGUCUCCAACGGCUGCUACGAGGGCAGCCUCUCAGAGGAGCCCAGCAUUAGGAAGCCCGCAGGCGAGGGCCCUCAGCCUCGAGUGUACACCAUCUCUGGGGAGCCUGCCCAACAGAGGAUUGAGCAUCA
B2: chr10:62095068:62095169:+|3pUTR|ENSG00000150347|msi1|total|mutant (ssRNA)
RNA: GGGAGUUCUACAGUCCGACGAUCCCAUUUGCUUCAAUUAAUUAUUUACCUUCCUGUGGAAUAAUAUAUAUAUAUAUAUUUAACCGAACCACCGACCGACCCGCCGAAUUCCGAUUAUAAAUGUGUGAGUGCAGAUUAUCCUGCCAACAGAGGAUUGAGCAUCA
B3: ENSG00000039319:stop:overlap|stop_codon|ENSG00000039319|stop_codon|NA|stop_codon (ssRNA)
RNA: GGGAGUUCUACAGUCCGACGAUCCCAACUCUAGUUUACCAUUAGAAAUAGAAUUAGUGUUUUUCAUUAUAGAACAUCUUUUUUAGUGAAAGAAUGUGCCAUAUUACAUAUUGCAACCUAAUUUGUUAAAACUAACUCCAGCACCAACAGAGGAUUGAGCAUCA
B4: chr2:224511460:224511569:-|CDS|ENSG00000036257|unk|total|mutant (ssRNA)
RNA: GGGAGUUCUACAGUCCGACGAUCGAAAGCCAGAAAUUUUCCGCAGAAAACCGUGCUUCAGUAUAUAUAAAGAAAGCCGAAGCCCGAAUUAAUGAAGAAACCGAACGAGUGAUGCACUGCCUUGACAAAUCAACGGAAGAACCACAACAGAGGAUUGAGCAUCA
B5: chr14:44928120:44928223:-|3pUTR|ENSG00000179454|unk|total|mutant (ssRNA)
RNA: GGGAGUUCUACAGUCCGACGAUCCCGUACAGCAGGCCUCCCAGUGCUGAUGUAAAUAUUUGAGCAGUGUUCCGUACCAUUCUCCGUGCAUAUUAAUUUUUUUAUAUAUCCUUAUAAUUUCCGUUUUUUAAGAUCUUUGCUUUUCAACAGAGGAUUGAGCAUCA
B6: chr14:44928120:44928223:-|3pUTR|ENSG00000179454|unk|FALSE|unique (ssRNA)
RNA: B5 RNA with C24U, C25A, C71U, C72A, C83U, C84A, C120U, C121A
B7: ENSG00000070961:be:win_4451|3pUTR|ENSG00000070961|bound_else_gene|NA|bound_elsewhere_windowed (ssRNA)
RNA: GGGAGUUCUACAGUCCGACGAUCGUUUUGAAGCAACUGUUUAAUUUUUAAAAUUUUUGAAAACUUGCUAAUAACCUUUUGUUCAGAAUUUAGUAGAUUGUUUAAUGCAGGACAUCAACUACAUAAUGAAAGAUGCUUGAAAUGCAACAGAGGAUUGAGCAUCA
B8: chr6:89631235:89631336:+|3pUTR|ENSG00000135299|msi1|FALSE|unique (ssRNA)
RNA: GGGAGUUCUACAGUCCGACGAUCUGAAGUUUGAAAGCUCAGAUUAAGCAAGCCAUGCCAAGAAACUGGACGAUGUGUAAGCCUAGACUCUAAAAUUCAAGAUGUGUGAAAUAAUAUAAGUCAAAAGCAAGAAAAACGUAAUCCCAACAGAGGAUUGAGCAUCA
B9: chr7:127374855:127374969:-|CDS|ENSG00000048405|unk|total|mutant (ssRNA)
RNA: GGGAGUUCUACAGUCCGACGAUCCCCCGAAGCCAUAUAUCCAAGUGUGGACAAACGAGAAUAUAUUAUUAAGCCCGAACCCACCGAAACUAAUCAAAAUGCAGUAUUUCAAUAUAUUUCGAGGACUGAUAAUCCUAUUGAAGUCAACAGAGGAUUGAGCAUCA
B10: chr10:62095068:62095169:+|3pUTR|ENSG00000150347|msi1|FALSE|unique (ssRNA)
RNA: GGGAGUUCUACAGUCCGACGAUCCCAUUUGCUUCAAUUAAUUAUUUACCUUCCUGUGGAAUAAUAUAUAUAUAUAUAUUUAAUAGAACCAUAGAUAGACUAGUAGAAUUUAGAUUAUAAAUGUGUGAGUGCAGAUUAUCCUGCCAACAGAGGAUUGAGCAUCA
B11: chr9:21239001:21239365:-|three_prime_utr|ENSG00000228083|control|control|control (ssRNA)
RNA: GGGAGUUCUACAGUCCGACGAUCCAAAAUUUUCAAAUGUUUUCAGGAGUGUAAAGAAGCAUCAUGUAUACCUGUGCAGGCACUAGUCCUUUACAGAUGACCAUGCUGAUGUCUCCUUUCAUCUAUUUAUUUAAAUAUUUAUUUCAACAGAGGAUUGAGCAUCA
B12: chr2:224511460:224511569:-|CDS|ENSG00000036257|unk|FALSE|bound_elsewhere (ssRNA)
RNA: B4 RNA with C40U, C41A, C50U, C51A, C76U, C77A, C83U, C84A, C100U, C101A
B13: chr7:127374855:127374969:-|CDS|ENSG00000048405|unk|FALSE|unique (ssRNA)
RNA: B9 RNA with C26U, C27A, C74U, C75A, C83U, C84A
B14: ENSG00000070961:be:win_601|CDS|ENSG00000070961|bound_else_gene|NA|bound_elsewhere_windowed (ssRNA)
RNA: GGGAGUUCUACAGUCCGACGAUCCAGGUCAUUCAGAUACCUGUAGCUGACAUUACUGUUGGAGAUAUUGCUCAAGUGAAAUAUGGUGAUCUUCUUCCAGCUGACGGCAUACUUAUUCAAGGCAACGAUCUUAAAAUUGAUGAACAACAGAGGAUUGAGCAUCA
B15: chr11:10770493:10770605:+|CDS|ENSG00000198730|unk|FALSE|unique (ssRNA)
RNA: GGGAGUUCUACAGUCCGACGAUCACAUGUGGCACCCAGUGAUACAGUUCUUAUGUUUAAUGUGGCCUUGGUCCUGCAAAGAUUAGCUACCUCUGUCCUGAAAGAUGAAAAAAGUAAUCUGAAGGAAGUACUUAAUGCUGUGAACAACAGAGGAUUGAGCAUCA
B16: chr1:51919672:51919773:-|3pUTR|ENSG00000169213|unk|FALSE|unique (ssRNA)
RNA: GGGAGUUCUACAGUCCGACGAUCUAUUCUUUGCCUGCCCCUGGGGUUCUCUGCAGAUGGUCCCAGUAAUAGAUACUCAGCACUAGACUAACAUAACAGGUCACUACACGGGUGCAGAAUCACUUUACAAAAGAAGACUCUGUUCAACAGAGGAUUGAGCAUCA
B17: ENSG00000107863:be:win_5751|CDS|ENSG00000107863|bound_else_gene|NA|bound_elsewhere_windowed (ssRNA)
RNA: GGGAGUUCUACAGUCCGACGAUCACCUGACCAAAUAAACGGAGAAAGCUUCCAGAACGUGAGCAAAAAUGCUAGUUCUGCAGCGAAUGCCCAACCUCAUAAACUGUCUGAAACCCCAGGCAGUAAAGCAGAGUUUCAUCCCUGCAACAGAGGAUUGAGCAUCA
B18: chr1:113685846:113685948:+|3pUTR|ENSG00000081026|unk|FALSE|unique (ssRNA)
RNA: GGGAGUUCUACAGUCCGACGAUCUAUAUACACUUGAGGUUCUGAUUAGAGAAAGAUCUGUAAAUUGCUCAUUAUUUUUUAUAUAGAUAUUUAAAAAAAACAGUUUAUGGCCUGCAUUUCUUUUACUGUCACAUUGGUUUAAUGCAACAGAGGAUUGAGCAUCA
B19: chr21:14485227:14485911:-|three_prime_utr|ENSG00000155307|control|control|control (ssRNA)
RNA: GGGAGUUCUACAGUCCGACGAUCCCCAACUAUAUAUCUACAGAUGCAUUCCAUUUUAACUCUUCUUGAGCUAAAACGUCAAAUAGGAGAGGAAGAUAAGAUAAAUAUUUGUAAAUAAAACCUAAAGUUUAAAUGUUUUAAUCUCAACAGAGGAUUGAGCAUCA
B20: chr2:158176520:158176661:-|CDS|ENSG00000153237|control|control|control (ssRNA)
RNA: GGGAGUUCUACAGUCCGACGAUCGCUGUUGUUGCUCAAUUUGAUCCUGUUAGAAUGAUGUCAGAUACAAUGGCAUCAAAAGCUAGAAUGGGCAUUGAAAUUGAAGAAGAAUUUAUUCUUCAAAAGCCACUCUUCACAUUGAAUCAACAGAGGAUUGAGCAUCA
B21: chr2:151248206:151248307:-|3pUTR|ENSG00000184898|msi1|FALSE|unique (ssRNA)
RNA: GGGAGUUCUACAGUCCGACGAUCUUUUUUUAAAGCAAAGAUUAAAUUCCCAUGUAAAACCUUCCUCCCUAUACAAAAAAGAAUAGCAGCAUUUUUAUCUUCAAUGACAAAGAAUUGAGUCCAAGAAAAUACUGUAUAAACCUUCAACAGAGGAUUGAGCAUCA
B22: chr14:55048714:55048815:+|3pUTR|ENSG00000180008|msi1|FALSE|bound_elsewhere (ssRNA)
RNA: GGGAGUUCUACAGUCCGACGAUCUUUCUAAUUUUGAACAGAUGACUCAGUCCUAAAUCUUUGCCUUUAUUUCCUAUAAAAUGUAGGUGAUACUUGUAACUCGACUUCCUGGAGUUAAUUCUUCAGCAAGAGGUGACCCUGGGACAACAGAGGAUUGAGCAUCA

biological target: MSI1 full-length (mouse, UniProt Q61474 1-362); test: nsRBNS (natural sequence RNA bind-n-seq); RBNS binding buffer (assumed for nsRBNS): 25 mM Tris pH 7.5, 150 mM KCl, 3 mM MgCl2, 0.01% Triton X-100, 500 ug/ml BSA, 20 U/ml SUPERase-In, 4 C; UNK is unkempt and MSI1 is Musashi-1; names of the RNAs are library labels; protein concentration not given here; high values mean tight binding
Sequence (Q61474 whole entry): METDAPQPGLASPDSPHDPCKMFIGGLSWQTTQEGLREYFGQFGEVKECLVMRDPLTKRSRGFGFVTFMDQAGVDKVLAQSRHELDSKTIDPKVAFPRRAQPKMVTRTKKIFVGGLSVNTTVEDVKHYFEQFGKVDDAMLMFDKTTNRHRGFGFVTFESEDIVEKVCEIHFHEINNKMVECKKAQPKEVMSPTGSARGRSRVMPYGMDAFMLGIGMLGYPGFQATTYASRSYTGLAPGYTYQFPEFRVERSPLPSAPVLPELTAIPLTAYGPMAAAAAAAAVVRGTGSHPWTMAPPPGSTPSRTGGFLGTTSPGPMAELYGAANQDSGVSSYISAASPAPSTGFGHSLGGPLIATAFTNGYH

Binder	binding signal [enrichment R]
B1	0.4
B2	9.42
B3	0.848
B4	0.432
B5	8.16
B6	35.6
B7	0.619
B8	0.258
B9	0.508
B10	21.1
B11	0.493
B12	36.5
B13	28.2
B14	0.234
B15	0.659
B16	0.896
B17	0.256
B18	13.4
B19	1.2
B20	0.406
B21	0.494
B22	0.258
